PubChem BioAssay
Activity calls are given as the source filed them. No rule for the calls is given here.

These compounds were tested against Pantothenate synthetase (Mycobacterium tuberculosis (strain ATCC 25618 / H37Rv)) (UniProt P9WIL5) (assay: Coupled enzyme confirmation of inhibitors against recombinant Mtb PanC (AID 375;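 also: 0% = full reaction with vehicle and 100% = no enzyme background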)). Details: coupled enzyme assay; at 10 µM, hits give high values.
Chain of Pantothenate synthetase (Mycobacterium tuberculosis (strain ATCC 25618 / H37Rv)) (P9WIL5 whole entry, looked up): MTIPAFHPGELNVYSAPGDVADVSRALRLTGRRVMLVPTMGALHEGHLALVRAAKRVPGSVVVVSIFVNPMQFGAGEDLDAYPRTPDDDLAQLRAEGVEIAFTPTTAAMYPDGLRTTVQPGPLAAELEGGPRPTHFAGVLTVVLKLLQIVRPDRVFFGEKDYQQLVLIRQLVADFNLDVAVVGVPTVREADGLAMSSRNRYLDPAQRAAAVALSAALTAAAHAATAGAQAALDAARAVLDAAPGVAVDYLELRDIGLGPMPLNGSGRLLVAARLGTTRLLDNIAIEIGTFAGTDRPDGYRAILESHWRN

Structure (SMILES) | inhibition
CCSC1=C(C#N)C(c2ccccc2OC)CC(=O)N1 (stereo not given) | 4% (inactive)
CCOC(=O)c1ccc2ncc(C(=O)OCC)c(NCCN(C)C)c2c1 | 0% (inactive)
CCOC(=O)N1CCN(c2cc3[nH]c(=S)[nH]c3cc2F)CC1 | 2% (inactive)
Cn1c(=O)n(Cc2ccc(F)cc2)c(=O)c2c1nc1n2CCCN1Cc1ccccc1 | 0% (inactive)
Cc1ccc(N2CCN(C(=S)c3ccc(N(C)C)cc3)CC2)cc1 | 10% (inactive)
COc1ccccc1N1CCN(c2cc(=O)n(Cc3ccc(F)cc3)c(=O)[nH]2)CC1 | 0% (inactive)
CCN(CC)CC(C)CNC(=O)CC(C(=O)N1CCc2ccccc21)n1ccnc1 (stereo not given) | 2% (inactive)
CCOC(=O)c1sc(NC(=O)CSc2nnc(-c3ccc(OC)cc3)n2CCOC)nc1C | 6% (inactive)
CCOC(=O)N1CCN(C(=O)CN2C(=O)COc3ccc(C)cc32)CC1 | 6% (inactive)
CC(C)(C)c1ccccc1NC(=O)c1cccnc1 | 10% (inactive)
COc1cccc(C(=O)NCc2nnc(SCC(=O)Nc3nccs3)n2-c2ccccc2)c1 | 2% (inactive)
Fc1ccc(C2C3=C(Nc4ncnn42)c2ccccc2OC3c2ccncc2)cc1 (stereo not given) | 0% (inactive)
COCCn1c(=NC(=O)CSC(C)=O)sc2cc(F)ccc21 | 12% (inactive)
COc1ccc(-n2ncc3c(=O)n(CC(=O)OCc4ccccc4)cnc32)cc1 | 0% (inactive)
COc1cc(S(=O)(=O)n2nnc3ccccc32)c(OC)cc1Cl | 3% (inactive)
CC1=C(c2ccc(Cl)cc2)[N+](=O)C(C)(C)N1[O-] | 0% (inactive)
Cn1c2c(c(=O)n(C)c1=O)CN(CCCN1CCOCC1)CN2 | 0% (inactive)
CN(CCc1ccccn1)c1ncnc2[nH]ncc12 | 0% (inactive)
Cc1noc(C(=O)Nc2ccc3c(c2)OCO3)c1Cl | 0% (inactive)
O=C(Nc1ccc(S(=O)(=O)Nc2ccc(Cl)cc2)cc1)C1CCCO1 (stereo not given) | 4% (inactive)

Structure (SMILES) | inhibition
COc1ccc(NC(=O)Cn2nnc(-c3ccccc3F)n2)cc1Cl | 0% (inactive)
CCN1C(=O)OC2(CCCCC2)C1(C)O (stereo not given) | 0% (inactive)
CC(C)(C)C(=O)Cn1c[n+](N)cn1 | 1% (inactive)
Cc1cc2ccccn2c1C(=O)c1ccncc1 | 5% (inactive)
COc1cc(C)nc(N2CCCC(C(=O)Nc3cccc(Cl)c3Cl)C2)n1 (stereo not given) | 0% (inactive)
Cc1ccc(N(CC(=O)NCC2CCCO2)S(C)(=O)=O)cc1Cl (stereo not given) | 0% (inactive)
COc1ccc(S(=O)(=O)NCC(c2cccnc2)N2CCN(C)CC2)cc1C (stereo not given) | 0% (inactive)
Cn1c(=O)c2c(-c3ccncc3)c3c(nc2n(C)c1=O)-c1ccccc1C3=O | 0% (inactive)
Cc1c(NC(=O)C(C)OC(=O)C(NC(=O)c2ccco2)C(C)C)c(=O)n(-c2ccccc2)n1C (stereo not given) | 8% (inactive)
O=C(CCn1c(=O)oc2ccccc21)NCCN1CCOCC1 | 4% (inactive)
O=c1[nH]c2ccccc2nc1NCCN1CCOCC1 | 1% (inactive)
COc1ccc(OCC(=O)Nc2ccc(N3CCOCC3)c(Cl)c2)cc1 | 0% (inactive)
CCOc1ccc(-n2cc(C(=O)Nc3cccc(C)n3)c3cc(OC)c(OC)cc3c2=O)cc1 | 1% (inactive)
Cc1ccc(NC2=NC3(CCCCC3)N=C(N)N2)c(C)c1 | 3% (inactive)
CCOC(=O)N1CCN(C(=O)Cn2ncn3nc(-c4cccs4)cc3c2=O)CC1 | 0% (inactive)
COc1ccc(C(=O)CN2C3=NCCCN3c3ccccc32)cc1OC | 0% (inactive)
O=C1CC(C(=O)Nc2ccc(Br)cc2)C2(CCCC2)O1 (stereo not given) | 1% (inactive)
Cc1ccc(/C=N/n2nnnc2N)o1 | 0% (inactive)
CN(C(=O)c1ccccc1Cl)c1ccccc1 | 2% (inactive)
N/C(Cn1nnc(-c2ccccc2)n1)=N\O | 3% (inactive)
